{"source": "paper PMC4336329", "about": "(PLoS ONE, 2015)", "note": "Out of some 310,000 compounds screened, about 2,200 (0.71%) showed an effect of 50% or more. The effect is printed as a negative number. The sample holds strong results, similar compounds and a random draw of the others, so the mix is not that of the screen."}
{"target": "human ether-à-go-go-related gene (hERG) potassium channel (human, UniProt Q12809)", "sequence (Q12809 whole entry, looked up)": "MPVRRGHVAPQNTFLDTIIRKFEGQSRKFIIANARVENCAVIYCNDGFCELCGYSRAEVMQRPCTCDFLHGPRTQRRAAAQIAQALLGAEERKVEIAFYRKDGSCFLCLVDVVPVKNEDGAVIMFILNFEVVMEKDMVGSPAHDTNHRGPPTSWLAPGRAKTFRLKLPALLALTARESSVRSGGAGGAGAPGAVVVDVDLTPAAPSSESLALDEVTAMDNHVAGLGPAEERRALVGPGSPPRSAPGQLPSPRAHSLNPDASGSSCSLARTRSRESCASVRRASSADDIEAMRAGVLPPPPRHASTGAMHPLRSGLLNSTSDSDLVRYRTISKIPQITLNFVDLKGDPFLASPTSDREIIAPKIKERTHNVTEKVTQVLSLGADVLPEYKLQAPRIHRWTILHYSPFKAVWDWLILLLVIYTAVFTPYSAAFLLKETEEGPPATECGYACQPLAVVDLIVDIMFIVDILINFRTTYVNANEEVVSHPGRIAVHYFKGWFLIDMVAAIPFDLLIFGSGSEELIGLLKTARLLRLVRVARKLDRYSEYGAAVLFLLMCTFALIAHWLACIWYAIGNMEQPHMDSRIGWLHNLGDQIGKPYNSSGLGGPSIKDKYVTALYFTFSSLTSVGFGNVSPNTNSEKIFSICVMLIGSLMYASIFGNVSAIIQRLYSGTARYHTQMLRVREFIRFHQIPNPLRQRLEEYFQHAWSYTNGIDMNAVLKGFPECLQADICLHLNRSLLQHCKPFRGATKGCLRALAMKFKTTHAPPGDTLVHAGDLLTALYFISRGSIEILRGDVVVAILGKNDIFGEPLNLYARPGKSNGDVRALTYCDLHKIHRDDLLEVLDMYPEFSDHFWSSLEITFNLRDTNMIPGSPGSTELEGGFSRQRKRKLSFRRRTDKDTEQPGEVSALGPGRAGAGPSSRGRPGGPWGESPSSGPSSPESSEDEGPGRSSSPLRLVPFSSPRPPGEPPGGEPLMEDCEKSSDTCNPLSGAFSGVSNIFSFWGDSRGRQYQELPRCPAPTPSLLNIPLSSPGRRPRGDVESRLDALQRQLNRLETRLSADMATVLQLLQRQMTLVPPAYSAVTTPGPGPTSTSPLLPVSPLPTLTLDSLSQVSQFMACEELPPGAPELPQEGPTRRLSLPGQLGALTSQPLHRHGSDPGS", "assay": "primary screen, population patch clamp on CHO cells stably expressing hERG; higher = less effect of the substance", "units": {"hERG current change (%, negative = inhibition) at 1uM": "%"}}
{"smiles": "COc1cccc2c3c(c(C)nc12)CCN3c1ccccc1", "hERG current change (%, negative = inhibition) at 1uM": -8.76}
{"smiles": "O=C(CNC(=O)/C(=C\\c1ccccc1)NC(=O)c1ccc(Br)cc1)OCc1ccccc1", "hERG current change (%, negative = inhibition) at 1uM": -68.1}
{"smiles": "COc1ccc(COCC(O)CN2CCC(CN3C(=O)c4cccc5cccc(c45)C3=O)CC2)cc1OC.Cl", "note": "(stereo not shown)", "hERG current change (%, negative = inhibition) at 1uM": -20.2}
{"smiles": "Cc1cccc(OCCSCc2nc3ccccc3[nH]2)c1", "hERG current change (%, negative = inhibition) at 1uM": 12.1}
{"smiles": "O=S(=O)(c1cccc(-c2nnc(SCc3nc4ccccc4s3)o2)c1)N1CCOCC1", "hERG current change (%, negative = inhibition) at 1uM": -2.26}
{"smiles": "CC(=O)n1nc(-c2ccccc2)nc1NCc1cccs1", "hERG current change (%, negative = inhibition) at 1uM": 7.45}
{"smiles": "CCCN(CCC)CCCNC(=S)Nc1ccc2nc(N3CCCC3)cc(C)c2c1", "hERG current change (%, negative = inhibition) at 1uM": -14.5}
{"smiles": "N/C(Cc1ccccc1Sc1ccccc1)=N\\O.O=C(O)/C=C\\C(=O)O", "hERG current change (%, negative = inhibition) at 1uM": 4.44}
{"smiles": "Cc1nonc1OCCN1CCN(c2ccc([N+](=O)[O-])cc2)CC1", "hERG current change (%, negative = inhibition) at 1uM": -100}
{"smiles": "COC(=O)C1C(O)CCC2CN3CCc4c([nH]c5ccccc45)C3CC21", "note": "(stereo not shown)", "hERG current change (%, negative = inhibition) at 1uM": 1.1}
{"smiles": "CC(=O)Oc1ccc(/C=C(\\NC(=O)c2ccco2)C(=O)NCc2ccccc2)cc1", "hERG current change (%, negative = inhibition) at 1uM": -58.9}
{"smiles": "CCCCCCC(=O)Nc1ccc(Cl)cn1", "hERG current change (%, negative = inhibition) at 1uM": 12.1}
{"smiles": "O=C(c1ccc2c(c1)OCO2)C1CCCN(Cc2ccccn2)C1", "note": "(stereo not shown)", "hERG current change (%, negative = inhibition) at 1uM": -13}
{"smiles": "Cc1ccc(S(=O)(=O)N2CCCC2C(=O)Nc2nc3c(s2)CCCC3)cc1", "note": "(stereo not shown)", "hERG current change (%, negative = inhibition) at 1uM": 13.2}
{"smiles": "Cc1c(O)ccc(C(=O)CN2CCN(c3ccccc3)CC2)c1O", "hERG current change (%, negative = inhibition) at 1uM": 13.2}
{"smiles": "CCCCCCn1c(CN2CCN(Cc3ccccc3)CC2)nc2c1c(=O)n(C)c(=O)n2C", "hERG current change (%, negative = inhibition) at 1uM": -47.2}
{"smiles": "Cc1[nH][nH]c(=O)c1C=NCc1cccnc1", "hERG current change (%, negative = inhibition) at 1uM": 14.3}
{"smiles": "CCOC(=O)C1(CCc2ccccc2)CCN(Cc2ccc(C(=O)OC)cc2)CC1", "hERG current change (%, negative = inhibition) at 1uM": -86.1}
{"smiles": "Cc1sc2ncnc(NCC(C)(C)N3CCOCC3)c2c1C", "hERG current change (%, negative = inhibition) at 1uM": -63.6}
{"smiles": "CCN(CC)CCCNC(=O)c1nn(-c2cccc(OC)c2)c(=O)c2ccccc12", "hERG current change (%, negative = inhibition) at 1uM": -66.9}
{"smiles": "c1ccc(CCCN2CCOCC2)cc1", "hERG current change (%, negative = inhibition) at 1uM": 22.1}
{"smiles": "Cc1cc(C)c[n+](CC(=O)c2c(C)cc(C)c([N+](=O)[O-])c2C)c1.[Br-]", "hERG current change (%, negative = inhibition) at 1uM": -52.7}
{"smiles": "COc1ccccc1Nc1nc(N)nc(CN2CCN(c3ccccc3)CC2)n1", "hERG current change (%, negative = inhibition) at 1uM": -3.16}
{"smiles": "Nc1c(Cl)cc(C(=O)c2c3ccc([N+](=O)[O-])cc3[n+]([O-])n2CCC[NH3+])cc1Cl.O=C([O-])C(F)(F)F", "hERG current change (%, negative = inhibition) at 1uM": 1.56}
{"smiles": "O=C(O)C1CC(=O)N(Cc2ccc3c(c2)OCO3)C1", "note": "(stereo not shown)", "hERG current change (%, negative = inhibition) at 1uM": 6.73}
{"smiles": "CCOC(=O)c1[nH]c(C)c(C(=O)NCc2ccc(Cl)cc2)c1C", "hERG current change (%, negative = inhibition) at 1uM": -4.65}
{"smiles": "Cc1ccc2c(c1)N(C(=O)CCC(=O)NCCCN1CCOCC1)CCO2", "hERG current change (%, negative = inhibition) at 1uM": 13.9}
{"smiles": "O=C1CCCC(O)=C1C1NCCc2ccccc21", "note": "(stereo not shown)", "hERG current change (%, negative = inhibition) at 1uM": 9.52}
{"smiles": "CCC(=O)c1ccc(OCC(O)Cn2nc(C)c(Br)c2C)cc1", "note": "(stereo not shown)", "hERG current change (%, negative = inhibition) at 1uM": -100}
{"smiles": "O=C(c1cc(F)ccc1F)C1CCCN(Cc2cccc(Cl)c2)C1", "note": "(stereo not shown)", "hERG current change (%, negative = inhibition) at 1uM": 8.46}
{"smiles": "O=C(CCn1c(=O)[nH]c2ccccc2c1=O)NCCCN1CCN(c2cccc(Cl)c2)CC1", "hERG current change (%, negative = inhibition) at 1uM": -30}
{"smiles": "O=C(NCCN1CCN(C(=O)c2cc3ccccc3oc2=O)CC1)c1cc2ccccc2oc1=O", "hERG current change (%, negative = inhibition) at 1uM": -0.615}
{"smiles": "CC1(C)Cc2cccc(OCC(=O)N3CCN(c4ccc(F)cc4)CC3)c2O1", "hERG current change (%, negative = inhibition) at 1uM": -16.2}
{"smiles": "CCN=C(NCC)SC1CC(=O)N(c2ccc(OCC)cc2)C1=O", "note": "(stereo not shown)", "hERG current change (%, negative = inhibition) at 1uM": 7.6}
{"smiles": "O=C(Nc1ccc(Cl)cc1)N(CCCN1CCOCC1)Cc1cccs1", "hERG current change (%, negative = inhibition) at 1uM": -55}
{"smiles": "COc1cc(OC)cc(C(=O)NC(=S)Nc2nnn(C)n2)c1", "hERG current change (%, negative = inhibition) at 1uM": 13}
{"smiles": "c1ccc([C@H]2CN3C(=N2)Sc2ccccc23)cc1", "hERG current change (%, negative = inhibition) at 1uM": 11}
{"smiles": "C=CCn1c(SCC(=O)N2CCc3ccccc3C2)nc2sc(CC)cc2c1=O", "hERG current change (%, negative = inhibition) at 1uM": 10.8}
{"smiles": "O=C1Nc2ccc(Cl)cc2/C1=C/C1CC=CCC1", "note": "(stereo not shown)", "hERG current change (%, negative = inhibition) at 1uM": 7.83}
{"smiles": "COC(=O)c1cc(Br)c(=O)n(-c2ccc(OC)cc2)c1", "hERG current change (%, negative = inhibition) at 1uM": 5.39}
{"smiles": "Clc1ccc(C[n+]2c(-c3ccccc3)cc(-c3ccccc3)cc2-c2ccccc2)cc1.[O-][Cl+3]([O-])([O-])[O-]", "hERG current change (%, negative = inhibition) at 1uM": -25.5}
{"smiles": "COc1ccc(-n2c(SCC(=O)Nc3nccs3)nnc2-c2ccccc2)cc1", "hERG current change (%, negative = inhibition) at 1uM": 13.9}
{"smiles": "CC1CCCCC1NC(=O)Cn1cccc1C(=O)c1ccccc1", "note": "(stereo not shown)", "hERG current change (%, negative = inhibition) at 1uM": 14}
